Source: PubChem
The list is not random: actives were taken first. Their share in the collection is about 6.1%.
HepG2 tox = kills HepG2 cells in TGF-b inhibitor counter-screen; 410,000 tested, 0.76% active; Potency, µM (top dose mostly 46.1 µM), inactives show at the top dose activity change, negative = cytotoxicity, hits mostly cytotoxic; HepG2 CAGA-GFP viability, ATP luminescence, 18 h
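CellTiter-Glo luminescence gave cytotoxicity after 18 hours at 37 degrees C. The cells were HepG2 CAGA-GFP in 1% FBS DMEM, stimulated with 500 pg/mL TGF-beta after compound addition. %Activity was normalised to no-cell wells (complete cell-killing) and DMSO (no toxicity), and curves were fitted and classified.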
ATXN viability = viability counter-screen for ATXN expression inhibitors; S2 cells (HEK-293 line with an ATXN2-luciferase reporter) viability, CellTiter-Fluor protease fluorescence, 24 h; AID 651635; Potency, µM (titrated, usually from 56.7 µM), most hits filed as cytotoxic; 400,000 tested, 0.49% active; further: nearly all actives have a fitted effect of over 40% in size
ATXN2 expr inh = reduces ATXN2 reporter expression in HEK-293 cells; HEK-293 ATXN2-luciferase reporter, luminescence, 24 h; Potency, µM (doses to about 57 µM), without a hit: at the top dose activity change, negative = inhibition, hits mostly inhibitors; 360,000 tested, 0.72% active; further: on the % scale 0 is the no-effect control and ±100 the full control effect; nearly all actives have a fitted effect of over 55% in size
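qHTS (up to 57 uM final) was run with 24 h compound exposure of reporter cells at 37 °C. Each well was multiplexed: SteadyGlo luminescence measured ATXN2-luciferase expression after a fluorogenic Gly-Phe-AFC viability readout (25 uM final).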
TGFb SMAD3 inh = blocks TGF-b signaling; HepG2 CAGA-GFP TGF-b/SMAD3 reporter, GFP fluorescence, 18 h; TGF-beta stimulated, 500 pg/mL final; Potency, µM (highest dose often 46.1 µM), for the others: at the highest dose activity, negative = inhibition, actives largely listed as inhibitors; 410,000 tested, 1.2% active; AID 588855; further: on the % scale 0 is the no-effect control and ±100 the full control effect; nearly all actives have a fitted effect of over 65% in size
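HEPG2 CAGA-GFP, 1000 cells/well; 2 h settle, 37 C; cpd via pin tool; TGF-b 500 pg/mL final; 18 h, 37 C; GFP imaging ex488/em500-530; %Activity normalised to -TGF-b and +DMSO controls; CRC fit, curve class.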
Gal4-VP16 FLuc = counter-screen for ROR gamma inhibitors: Gal4-VP16 reporter. Drosophila S2 Gal4-VP16 UAS-luciferase, luminescence, 20 h. AID 2546. Potency, µM (top dose mostly 53.6 µM), for the others: at the top dose activity, negative = inhibition, actives largely listed as inhibitors. 310,000 tested, 3.5% active;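 further: Gal4-VP16 expression switched on by copper sulfate through the metallothionein promoter; on the % scale 0 is the no-effect control and ±100 the full control effect; nearly all actives have a fitted effect of over 50% in size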
RORg inh = blocks mouse ROR gamma transcriptional activity; P51450; Drosophila S2 Gal4-RORgamma UAS-luciferase reporter, 20 h; Potency, µM (titrated, usually from 53.6 µM), inactives show top-dose activity change, negative = inhibition, actives largely listed as inhibitors; 310,000 tested, 5.4% active; AID 2551; further: on the % scale 0 is the no-effect control and ±100 the full control effect; nearly all actives have a fitted effect of over 60% in size
Target sequence (P51450 whole entry, looked up, the tested form may be a part): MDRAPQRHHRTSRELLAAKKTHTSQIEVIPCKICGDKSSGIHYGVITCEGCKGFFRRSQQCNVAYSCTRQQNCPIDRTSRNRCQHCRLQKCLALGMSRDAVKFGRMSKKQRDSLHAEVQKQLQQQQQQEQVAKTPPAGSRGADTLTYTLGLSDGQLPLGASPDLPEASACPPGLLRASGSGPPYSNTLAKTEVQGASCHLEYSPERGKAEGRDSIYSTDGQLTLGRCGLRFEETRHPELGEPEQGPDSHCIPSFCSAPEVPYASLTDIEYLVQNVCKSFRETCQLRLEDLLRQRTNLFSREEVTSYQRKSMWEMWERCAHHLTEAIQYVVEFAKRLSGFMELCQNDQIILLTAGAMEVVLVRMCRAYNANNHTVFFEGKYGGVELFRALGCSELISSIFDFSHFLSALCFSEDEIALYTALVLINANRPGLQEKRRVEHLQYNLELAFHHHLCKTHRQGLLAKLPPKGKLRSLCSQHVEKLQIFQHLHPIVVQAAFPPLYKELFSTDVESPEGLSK
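Drosophila Schneider cells stably carrying a metallothionein-driven Gal4 DBD–ROR gamma fusion and a UAS-Photinus luciferase reporter were exposed to compound for 1 hr, then induced with copper sulfate (700 uM final) for 20 hr at ambient temperature before luminescence reading.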
* = called active by the depositor; i = inactive; ? = inconclusive; / = not tested or not shown; [ ] = remark or other dose. The call rests on the fitted dose curve; in most records, active means well fitted curve in the direction sought with a large enough effect; inconclusive means small, poorly fitted or top-dose-only effect, or another doubt; inactive means no such curve, though single readings can be large; an effect the other way counts as inactive or inconclusive. Potency means the concentration at half of the fitted maximal effect.

SMILES | HepG2 tox | ATXN viability | ATXN2 expr inh | TGFb SMAD3 inh | Gal4-VP16 FLuc | RORg inh
COc1cccc(CNC(=O)CCNS(=O)(=O)c2ccc3c(c2)CCCC(=O)N3)c1 | -16.5% | i | 8.1% | -5.8% | / | /
CN(c1ccccc1)S(=O)(=O)c1cccc(NC(=O)COc2ccccc2)c1 | -0.2% | i | / | -4.4% | / | /
Cc1ccc(NC(=O)CN2C(=S)NC(C)(C)CC2C)cc1Cl (centres undefined) | -26.7% | i | -11.1% | -18.3% | ? | 14.1µM*
CC(C)CNC(=S)NC(=O)c1csc([N+](=O)[O-])c1 | -1.7% | i | -6.0% | ? | ? | ?
O=C(N/N=C/C1CCCCC1)c1ccccn1 | -4.8% | i | 35.7% | 12.9% | -0.1% | ?
CC1=NN(C(=O)c2cccc(Cn3nc(C)c([N+](=O)[O-])c3C)c2)C(O)(C(F)(F)F)C1 (centres undefined) | -17.5% | i | -14.4% | -9.3% | 7.08µM* | 3.16µM*
CC(C)(C)Nc1nc(C#N)nc(Nc2ccccc2)n1 | / | / | / | / | 2.8% | /
O=C(N/N=C/c1ccc([N+](=O)[O-])o1)c1cc(-c2ccc(-c3ccccc3)cc2)nc2ccccc12 | -8.1% | ? | ? | -13.7% | 1.12µM* | 0.708µM*
CCOc1cc(C(=O)NCCc2csc3nc(-c4ccccc4F)nn23)cc(OCC)c1OCC | -5.4% | i | -8.6% | 2.6% | / | /
CCCCn1c(=O)[nH]c(=O)c2c1nc(Cn1ncc(Cl)c(Cl)c1=O)n2CCC | 11.2µM* | ? | ? | 6.31µM* | 7.94µM* | 15.8µM*
COc1ccc(NC(=O)O/N=C/c2c(C)nn(C(C)(C)C)c2C)cc1 | -20.2% | i | / | -12.0% | 11.2µM* | 2.51µM*
Cc1ccc(NC(=O)C2=C(c3ccccc3)S(=O)(=O)CCS2(=O)=O)cc1 | 7.08µM* | 11.2µM* | ? | 3.55µM* | 5.01µM* | 0.631µM*
CC(C)CC(=O)NC(NC(=S)Nc1sc2c(c1C#N)CCCC2)C(Cl)(Cl)Cl (centres undefined) | -42.2% | i | ? | 15.8µM* | ? | 10µM*
CC(=O)Nc1cc(-c2ccc(N3CCN(C)CC3)cc2)cn2c(-c3ccc(F)c(Cl)c3)cnc12 | -99.4% | / | ? | ? | / | /
Cc1cc(C)c2sc(N(CCCN(C)C)C(=O)c3ccc(S(=O)(=O)N4CCCc5ccccc54)cc3)nc2c1 | -121.8% | 28.2µM* | ? | ? | / | /
CN(CCc1cn[nH]c1)Cc1nc(C(c2ccccc2)c2ccccc2)no1 | 0.4% | i | -8.7% | 19.9% | ? | 10µM*
Cn1c(SCC(=O)Nc2ncc(C(F)(F)F)cc2Cl)nnc1-c1ccc(Cl)cc1 | 2.2% | i | 0.2% | -4.1% | 11.2µM* | 10µM*
Cc1ccc(Nc2nc(Nc3ccc(C)cc3)nc(SC3=NCCS3)n2)cc1 | -26.2% | ? | -27.0% | ? | 5.62µM* | 2.51µM*
CCCC(=O)NC(=S)Nc1ccc(N2CCOCC2)c(Cl)c1 | -16.7% | i | / | ? | ? | 12.6µM*
CC(C)Oc1ccc(CNC(=O)c2cnc3sc(N4CCCCC4)nn3c2=O)cc1 | -33.3% | i | 9.8% | -18.8% | / | /
O=C(c1c(F)cccc1F)N(Cc1ccccn1)C1CC1 | 0.4% | i | -17.8% | 12.6µM* | 2.1% | ?
CC(C)(C)c1ccc(C(=O)Nc2ccc(C(=O)NCc3cccnc3)cc2)cc1 | -0.9% | i | -21.6% | 5.7% | 28.2µM* | ?
COc1cccc(/C=N/NC(=O)C(=O)N/N=C/c2cccc(OC)c2O)c1O | -19.2% | i | 0.0% | -7.9% | -7.2% | 19.5%
Cc1ccc(-c2cc(C(=O)NC3=NCCS3)c3cc(Br)ccc3n2)o1 | / | / | / | / | 14.1µM* | 7.94µM*
CN1CCN(c2cc(C(F)(F)F)nc(-c3ccccn3)n2)CC1 | 6.6% | i | 2.5% | -11.6% | 5.9% | -23.0%
O=C(Nc1ccc(OC(F)(F)F)cc1)c1nc2ccccc2nc1N1CCCCC1 | -12.5% | i | 2.2% | 0.3% | / | /
O=C(CCCC(=O)N1CCN(c2ccccc2F)CC1)N1CCN(c2ccccc2F)CC1 | 0.0% | i | -18.0% | 0.0% | -4.3% | 3.2%
